According to PubChem BioAssay (Tox21):
Records with an inconclusive call do not appear. A number with no mark means an inactive call. The source made the active and inactive calls. Calls come from the whole dose curve; as a rule, active = well fitted activation curve with a large enough effect in the repeat runs; inconclusive = weak or mixed curves; inactive = no such curve, though single readings can be large or run the other way.

Test: qHTS assay to identify small molecule agonists of the estrogen related receptor (ERR) signaling pathway (AID 1224820)
Details: ERR reporter cell line, luciferase agonist mode; series mostly up to 46.1 µM; activation: at the top concentration
From the text: National Center for Advancing Translational Sciences [NCATS]
NIH Chemical Genomics Center [NCGC]
U.S. Environmental Protection Agency [EPA]
National Institutes of Environmental Health Sciences [NIEHS]
National Toxicology Program [NTP]
Estrogen related receptors (ERRs), the first orphan nuclear receptors discovered, play an important role in the control of cellular energy metabolism. ERRs are required for high-energy production in response to the environmental challenges. ERR-alpha was also identified as an adverse marker for breast cancer progression; ERR-alpha-positive tumors have a poor prognosis. To screen and to identify environmental compounds that perturb the ERR signaling pathways could provide valuable information for potential therapeutic or preventive measures in the treatment of metabolic disease. For identifying ERR agonists, ERR cell line (provided by NTP) has been used to screen LOPAC library.
The ERR cells were dispensed at 2,000 cells/5 ul/well in 1536-well white plates using a Multidrop dispenser. After the assay plates were incubated at a 37 C/5% CO2 incubator for 6 hours, 23 nL of compounds dissolved in DMSO, positive and negative controls or DMSO only was transferred to the assay plate by a pin tool. The plates were incubated at 37 C for 18 hours. 4 ul/well of One-Glo reagent was added into the assay plates using a Flying Reagent Dispenser. After 30 min incubation at room temperature, the luminescence intensity in the plates was measured using a ViewLux plate reader.
% is set by controls: 0 for no effect and ±100 for the full control effect; potency is the fitted concentration of half-maximal effect.

Row | Compound | activation | Potency
1 | CCc1ccc2c(-c3cccc(Cl)c3)nc(=O)n(CC)c2n1 | -45.6% | 
2 | NC(N)=NC(N)=Nc1ccccc1 | 9.88% | 
3 | CC(C)(C=O)Cc1cc(C(C)(C)C)c(O)c(C(C)(C)C)c1 | -5.89% | 
4 | CC(C)c1ccc2c(c1)c(SC(C)(C)C)c(CC(C)(C)C(=O)O)n2Cc1ccc(Cl)cc1 | -81.7% | 
5 | O=C(/C=C/c1ccc(O)c(O)c1)OCCc1ccccc1 | 18.2% | 
6 | C=CCN1CCc2cc(O)c(O)cc2C(c2ccccc2)C1 (stereo not given) | 15.6% | 
7 | N[C@@H](CS(=O)O)C(=O)O | 2.99% | 
8 | C[C@@H](N)C1CCC(C(=O)Nc2ccncc2)CC1 (stereo not given in full) | -28.3% | 
9 | C[C@@H](c1ncncc1F)[C@](O)(Cn1cncn1)c1ccc(F)cc1F | 8.06% | 
10 | COC1=C(OC)C(=O)c2ccccc2C1=O | -85.4% | 
11 | O=C1NC(=O)c2cc(Nc3ccccc3)c(Nc3ccccc3)cc21 | -99.7% | 
12 | O=C(O)CCc1ccc(NCc2cccc(Oc3ccccc3)c2)cc1 | -3.1% | 
13 | O=C(O)CCCC[C@@H]1CCSS1 | 16.8% | 
14 | Nc1ncnc2c1ncn2C1CCCO1 (stereo not given) | 8.38% | 
15 | N#C/C(=C\c1ccc(O)c(O)c1)C(=O)c1ccc(O)c(O)c1 | 8.97% | 
16 | Cn1ncc(S(=O)(=O)Cc2ccccc2)c(Br)c1=O | 21.9% | 
17 | Nc1nc(N)c2nc(CNc3ccc(C(=O)NC(CCC(=O)O)C(=O)O)cc3)cnc2n1 (stereo not given) | -91.1% | 
18 | Cc1cn([C@H]2CC(N=[N+]=[N-])[C@@H](CO)O2)c(=O)[nH]c1=O (stereo not given in full) | -0.236% | 
19 | CCCC(=O)c1cc(O)c(O)cc1O | -25% [at 92.2 µM] | 
20 | N=c1ccn2c(n1)O[C@H]1C(O)[C@@H](CO)O[C@H]12 (stereo not given in full) | 3.98% | 

Row | Compound | activation | Potency
21 | COc1cc(CNC(=O)CCCCCCC(C)C)ccc1O | 24.6% | 
22 | Oc1ccc(-c2nc(-c3ccc(F)cc3)c(-c3ccncc3)[nH]2)cc1 | -90.5% | 
23 | N#C/C(=C\c1ccc(O)c(O)c1)C(=O)NCCCNC(=O)/C(C#N)=C/c1ccc(O)c(O)c1 | -21.4% | 
24 | NCCS(=O)O | 2.82% | 
25 | O=C(Nc1ccncc1)c1cc([N+](=O)[O-])ccc1Cl | -31.9% | 
26 | O=C1Nc2ccc(I)cc2/C1=C/c1cc(Br)c(O)c(Br)c1 | -60.9% | 
27 | O=c1[nH]c2cc(Cl)ccc2c(O)c1-c1ccc(Oc2ccccc2)cc1 | -3.88% | 
28 | O=C(Nc1ccc2[nH]ncc2c1)C1CCC1 |  | 12.8 µM (active)
29 | CC(C)[C@H](NC(=O)OCc1ccccc1)C(=O)N[C@H](C=O)Cc1ccccc1 | -34.6% | 
30 | CN1[C@@H](CC(=O)c2ccccc2)CCC[C@H]1C[C@H](O)c1ccccc1 | 11.8% | 
31 | NCCSSCCN | 11.3% | 
32 | N[C@@H](CCCC(=O)O)C(=O)O | 11.6% | 
33 | COC(=O)C(C)(N)Cc1ccc(O)cc1 (stereo not given) | 17.4% | 
34 | O=C(CCCCCN1CCN(c2ccccc2-c2ccccc2)CC1)NC1CCCc2ccccc21 (stereo not given) | -65.3% | 
35 | N=S(=O)(O)Cc1noc2ccccc12 | 3.19% | 
36 | O=S(=O)(c1cccc2c(I)cccc12)N1CCCNCC1 | 13.4% | 
37 | CN(C)CCCc1cc(C(=O)Nc2ccc(-c3ccncc3)cc2)ccc1O | -10.9% | 
38 | CC(C)(C)c1onc(OCP(=O)(O)O)c1CC(N)C(=O)O (stereo not given) |  | inactive
39 | Fc1ccc(CN(C2=NCCN2)c2c(Cl)cccc2Cl)cc1 | 2.09% | 
40 | CCCCCCN(CCCCCC)C(=O)Cc1c(-c2ccc(F)cc2)[nH]c2ccccc12 | -60.8% | 
